From the supplement of paper PMC3334620 come the findings set out here.

Whole data set: some 33,000 sequences, median “E-score (-0.5 to 0.5)” near -0.035, cut for the highest 2% near 0.35. The full list was thinned out, with the highest values kept by preference.

This assay deals with T1, Pdr3 (UniProt P33200).
T1 sequence: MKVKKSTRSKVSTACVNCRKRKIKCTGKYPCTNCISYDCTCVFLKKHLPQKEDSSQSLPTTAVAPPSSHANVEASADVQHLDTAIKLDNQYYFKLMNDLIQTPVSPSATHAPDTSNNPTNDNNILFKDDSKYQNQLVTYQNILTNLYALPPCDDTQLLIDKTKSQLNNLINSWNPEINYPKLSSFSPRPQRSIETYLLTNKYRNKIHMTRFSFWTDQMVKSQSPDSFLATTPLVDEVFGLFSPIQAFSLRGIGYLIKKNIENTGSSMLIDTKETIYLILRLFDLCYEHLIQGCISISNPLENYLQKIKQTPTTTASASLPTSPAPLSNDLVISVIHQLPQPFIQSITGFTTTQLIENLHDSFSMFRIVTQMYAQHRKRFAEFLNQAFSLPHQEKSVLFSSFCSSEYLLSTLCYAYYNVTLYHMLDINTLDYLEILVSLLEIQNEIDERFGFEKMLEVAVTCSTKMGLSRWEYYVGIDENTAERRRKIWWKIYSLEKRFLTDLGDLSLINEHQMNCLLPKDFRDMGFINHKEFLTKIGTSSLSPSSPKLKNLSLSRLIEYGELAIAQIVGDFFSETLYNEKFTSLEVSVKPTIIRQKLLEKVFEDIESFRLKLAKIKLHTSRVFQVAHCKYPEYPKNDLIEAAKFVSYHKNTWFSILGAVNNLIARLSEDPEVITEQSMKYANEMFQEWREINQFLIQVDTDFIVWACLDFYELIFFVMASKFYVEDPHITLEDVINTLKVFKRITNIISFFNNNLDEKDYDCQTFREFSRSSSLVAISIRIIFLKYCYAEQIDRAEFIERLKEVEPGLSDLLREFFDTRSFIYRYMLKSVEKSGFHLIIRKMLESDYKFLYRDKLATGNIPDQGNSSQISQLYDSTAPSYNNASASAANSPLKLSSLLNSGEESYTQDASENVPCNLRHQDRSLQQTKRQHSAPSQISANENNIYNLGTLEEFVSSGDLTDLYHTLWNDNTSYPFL
Briefly: PBM E-score (8-mer binding enrichment) (E-score (-0.5 to 0.5)); higher = stronger / more preferred TF binding. The conditions noted are these: protein concentration: 200 nM; construct: GST-full length. The procedure, abridged:
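For each ungapped eight-base word taken together with its reverse complement, the Universal PBM Analysis Suite assigned an E-score. Binding data came from GST-tagged yeast transcription factors, applied at about 100-200 nM, on universal all-10-mer Agilent arrays made double-stranded by primer extension. Fluorescent anti-GST marked bound protein, and scans were normalised with masliner.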
On to AGAGCATC, for which the “PBM E-score” value is -0.0714. With CGGAATCA, the “PBM E-score” value worked out at 0.456. Then CCCGGGTC, with 0.426; and CCGGATCC, with 0.433. Next, GGTTCTTA: -0.0791. Next, ACGGGTCG: 0.227; CTGAGTGA: 0.179.

As for AGCTTCCG, the “PBM E-score” value turned out to be 0.416.

Regarding CGCGGGGC, the “PBM E-score” value was 0.304.

GATCTTAC: the “PBM E-score” value turned out to be -0.113. Then CGGGGTGA, with 0.214.

For the sequence CCGGTCCG, the “PBM E-score” value was 0.414. As for CGAAGAAC, the “PBM E-score” value was 0.119. Next, AGGAGGCA: -0.127. Then ACGGAAAC, with 0.452. Next, GGGCATTA: -0.0343; CAGGAAGA: 0.0315; ATGCGGAC: 0.134. For the sequence CGGCCGAC, the “PBM E-score” value came to 0.315.

As to CTCGGACA, the “PBM E-score” value was found to be 0.285. Then ACGCCGGA, with 0.289. Then AGGTTAGA, with -0.00179. Then CTGCCGGA, with 0.32.

For the sequence AATTAGCA, the “PBM E-score” value turned out to be 0.103. For ATGAAGGG, the “PBM E-score” value is -0.171. Next, CCATACCC: 0.0565. Then GATCCGGA, with 0.437; and ACCCACAG, with -0.278. Then ACCCGGAC, with 0.317; and ATCCCGAT, with 0.302.

As to ACCAAGGT, the “PBM E-score” value was -0.0204. Next, GCGGAACC: 0.482; AATCGGTA: -0.0123; ACCGGGTA: 0.154.

Consider GCAGAATA, for which the “PBM E-score” value was -0.0373. Then AGGTGTGA, with -0.138. Then AGCTTCGA, with -0.102; and CACGGAAG, with 0.386. Then AGCCCGCG, with 0.381; and CTTCCGCA, with 0.307.

For CAGCACAC, the “PBM E-score” value came to -0.275. Take GGCGGAAC: the “PBM E-score” value amounted to 0.467. For the sequence ATGCAAGC, the “PBM E-score” value turned out to be -0.0447. Then CGAACTCC, with 0.132; and AACACAGT, with -0.0579. Turning to GACGGATC, the “PBM E-score” value was 0.313.

Turning to GCGGATGA, the “PBM E-score” value is 0.303. Next, CGATCCCC: 0.0699.

In the case of TCGAGGCA, the “PBM E-score” value amounted to -0.123.

Turning to GGTCGGCA, the “PBM E-score” value is -0.00943. Consider ACGGACTC, for which the “PBM E-score” value was 0.205. Next, CGTATAGA: -0.231; GCAGGGAA: 0.0453. Regarding CGTGTTCC, the “PBM E-score” value is 0.383. As for CCTTGGCG, the “PBM E-score” value was -0.0565. Next, CCGATTCC: 0.395; AACAGCAT: -0.0321. With CCGGAGAG, the “PBM E-score” value was 0.363. Next, ATGGTGAC: -0.245.

Take GCAGCTCC: the “PBM E-score” value is 0.144. Then AGGGTTAT, with -0.0536; and CCCACGGG, with 0.311. CCGGACCC: the “PBM E-score” value amounted to 0.379. Then AAGCGCGT, with -0.113; and CCGTGGAA, with 0.437. For the sequence AAATCCGC, the “PBM E-score” value came out at 0.196. Then GCCCGGGA, with 0.393; and AAGGAATA, with -0.0227. Regarding CTTGGGCC, the “PBM E-score” value came out at -0.0633. With GATTCGGA, the “PBM E-score” value is 0.29. For the sequence CATTCCGA, the “PBM E-score” value amounted to 0.421. On to ACCATGGA, for which the “PBM E-score” value worked out at -0.151. Then ACTATCCC, with 0.165; and AACTGTAC, with -0.229; and TACGGGAA, with 0.261. Next, CCGGTCCC: 0.312. Then CGGAGCGA, with 0.378.

As for CTGTTCCC, the “PBM E-score” value worked out at 0.0618. Next, CACGGGAG: 0.0682. On to TCAACGCA, for which the “PBM E-score” value was determined as -0.0152. Next, CCCACTCA: -0.108.
